# Activity calls are given as the source filed them.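 Rule for the calls: active = compound with fitted CDK2 half-maximal potency at or below twice its top tested dose; inconclusive = flat curve near 30 to 70% inhibition, or poor fit; inactive = the rest.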
# Target: Cyclin-dependent kinase 2 (Homo sapiens) + Cyclin-A2 (Homo sapiens) (UniProt P20248+P24941)
# Test: blockade of human CDK2 kinase activity – biochemical, dry powder, set 3, selectivity assay for Dyrk1A inhibitor project, dose response (AID 651681)
# Conditions: CDK2/cyclin A ADP-Glo luminescence, histone H1 peptide; series mostly up to 10 µM
# Cyclin-dependent kinase 2 (Homo sapiens) + Cyclin-A2 (Homo sapiens), sequence (P20248 whole entry, looked up, one chain of several): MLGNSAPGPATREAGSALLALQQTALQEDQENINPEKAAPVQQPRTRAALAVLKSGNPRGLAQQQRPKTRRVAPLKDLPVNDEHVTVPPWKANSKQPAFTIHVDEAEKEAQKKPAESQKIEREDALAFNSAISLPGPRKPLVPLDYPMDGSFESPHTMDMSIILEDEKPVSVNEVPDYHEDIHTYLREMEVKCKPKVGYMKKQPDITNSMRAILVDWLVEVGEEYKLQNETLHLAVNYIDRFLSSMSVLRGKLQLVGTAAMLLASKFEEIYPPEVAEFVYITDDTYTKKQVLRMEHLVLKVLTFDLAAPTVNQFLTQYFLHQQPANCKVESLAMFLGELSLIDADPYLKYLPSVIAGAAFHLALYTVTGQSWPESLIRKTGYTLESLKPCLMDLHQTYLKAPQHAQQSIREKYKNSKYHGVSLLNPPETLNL
compound,measurement,value
COc1ccc2c(c1)[nH]c1c(C)nccc12,outcome,inactive

# Reference: PubChem BioAssay AID651681 (Broad Institute, 2012)
